Assay results reported in PubChem BioAssay (EPA / NIEHS).
Results filed as inconclusive are left out. Active and inactive are the calls of the source. How the source made its calls, unless noted: active means hit-call score of the fitted dose curve at least 0.9, where 1 is the maximum; inactive means score below 0.9.

Tests used:
[1] = ATG_M_06_TRANS: Attagene TRANS-FACTORIAL HepG2 Assay for M06 Transcription Factor (Internal Marker) (AID 2282983; active means hit-call score of the fitted dose curve at least 0.9, where 1 is the maximum;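 further: reporter transcript level by RT-PCR then capillary electrophoresis fluorescence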); details: HepG2 Attagene TRANS M06 internal marker reporter
How it was run: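 Read-out: fluorescent reporter cDNA fragments resolved by capillary electrophoresis after RT-PCR and HpaI cut. Source cells were HepG2 carrying transfected multi-reporter GAL4 constructs, dosed 24 h. Increase over DMSO control analysed.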

[2] = ATG_M_32_TRANS: Attagene TRANS-FACTORIAL HepG2 Assay for M32 Transcription Factor (Internal Marker) (AID 2282984; active means hit-call score of the fitted dose curve at least 0.9, where 1 is the maximum;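 further: transcript level of a background control reporter unit measured by RT-PCR and capillary electrophoresis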); details: HepG2 Attagene TRANS M32 internal marker reporter
How it was run: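 Cell-based TRANS-format assay in HepG2: exogenous chimeric GAL4 reporter units transiently expressed, compounds applied 24 h. Reporter mRNA detected by RT-PCR plus capillary electrophoresis; this readout is an internal background marker.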

[3] = molecular target: Transcriptional activator Myb (Homo sapiens) (UniProt P10242); experiment: ATG_Myb_CIS: Attagene CIS-FACTORIAL HepG2 Assay for human Myeloblastosis (Myb) Proto-Oncogene Transcription Factor (AID 2282986); details: HepG2 Attagene CIS-FACTORIAL Myb reporter transcription; actives raise or lower the signal
Transcriptional activator Myb (Homo sapiens), sequence (P10242 whole entry, looked up): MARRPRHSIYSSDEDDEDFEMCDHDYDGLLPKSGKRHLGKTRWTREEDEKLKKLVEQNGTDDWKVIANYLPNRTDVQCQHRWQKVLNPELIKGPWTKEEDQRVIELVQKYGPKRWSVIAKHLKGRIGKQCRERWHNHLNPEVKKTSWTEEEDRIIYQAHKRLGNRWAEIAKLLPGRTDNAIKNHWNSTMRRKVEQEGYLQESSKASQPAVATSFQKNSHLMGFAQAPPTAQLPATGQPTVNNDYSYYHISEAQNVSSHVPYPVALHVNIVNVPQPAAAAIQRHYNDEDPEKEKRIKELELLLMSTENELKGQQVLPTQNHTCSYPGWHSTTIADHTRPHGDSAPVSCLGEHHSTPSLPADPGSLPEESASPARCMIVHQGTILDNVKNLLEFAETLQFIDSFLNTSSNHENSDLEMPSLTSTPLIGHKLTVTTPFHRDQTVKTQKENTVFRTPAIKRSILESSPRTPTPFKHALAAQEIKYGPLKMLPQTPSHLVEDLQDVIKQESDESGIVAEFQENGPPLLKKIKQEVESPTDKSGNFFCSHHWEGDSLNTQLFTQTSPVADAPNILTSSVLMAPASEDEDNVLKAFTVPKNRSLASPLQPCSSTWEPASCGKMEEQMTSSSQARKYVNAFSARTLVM
How it was run: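 Multiplexed cis-reporter system in HepG2: transient transfection, 24 h treatment, mRNA readout by RT-PCR and capillary electrophoresis. Both increases and decreases are scored versus DMSO negative control.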

[4] = molecular target: Nuclear respiratory factor 1 (Homo sapiens) (UniProt Q16656); experiment: ATG_NRF1_CIS: Attagene CIS-FACTORIAL HepG2 Assay for human Nuclear Respiratory Factor 1 (NRF1) Orphan Gene (AID 2282987); details: HepG2 NRF1 cis-element reporter, Attagene multiplex; actives raise or lower the signal
Nuclear respiratory factor 1 (Homo sapiens), sequence (Q16656 whole entry, looked up): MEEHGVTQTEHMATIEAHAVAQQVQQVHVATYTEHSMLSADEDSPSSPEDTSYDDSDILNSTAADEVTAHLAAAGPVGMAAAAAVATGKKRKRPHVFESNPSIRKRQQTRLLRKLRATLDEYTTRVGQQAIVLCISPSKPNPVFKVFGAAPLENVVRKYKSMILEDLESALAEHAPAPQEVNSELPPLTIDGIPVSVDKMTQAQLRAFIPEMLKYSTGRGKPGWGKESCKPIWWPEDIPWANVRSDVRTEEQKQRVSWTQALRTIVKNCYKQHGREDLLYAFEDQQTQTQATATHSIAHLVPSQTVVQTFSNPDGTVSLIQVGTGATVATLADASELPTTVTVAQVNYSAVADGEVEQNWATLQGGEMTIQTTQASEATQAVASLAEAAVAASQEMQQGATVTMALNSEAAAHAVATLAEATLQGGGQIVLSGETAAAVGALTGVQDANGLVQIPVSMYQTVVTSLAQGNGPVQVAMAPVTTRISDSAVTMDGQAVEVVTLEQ
How it was run: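 Endogenous factor activity was captured via cis-element-driven reporter transcripts in HepG2 cells. Following 24 h chemical treatment, transcripts were quantified by RT-PCR and capillary electrophoresis.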

[5] = ATG_NFI_CIS: Attagene CIS-FACTORIAL HepG2 Assay for human Nuclear Factor I (NFI) (AID 2282989); details: HepG2 cis-regulatory reporter, NFI response element transcription; actives raise or lower the signal
How it was run: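 Cells: human liver HepG2, transiently transfected with promoter-regulated reporter transcription units. Exposure 24 h. Detection: fluorescent RT-PCR products separated by capillary electrophoresis, normalised to DMSO negative control.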

[6] = ATG_NF_kB_CIS: Attagene CIS-FACTORIAL HepG2 Assay for human Nuclear Factor Kappa B (NF-kB) (AID 2282991); details: HepG2 Attagene cis-factorial NF-kB reporter mRNA; actives raise or lower the signal
How it was run: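 After 24 h compound incubation, transfected HepG2 cells yield total RNA; reporter cDNA is PCR-amplified, end-labelled with 6-FAM, HpaI-digested and analysed on a genetic analyser. Endogenous factor activity, DMSO-referenced bidirectional fit.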

[7] = ATG_NRF2_ARE_CIS: Attagene CIS-FACTORIAL HepG2 Assay for human Nuclear Factor Erythroid 2 Related Factor 2 (NFR2) response to Antioxidant Response Elements (ARE) (AID 2282992); details: HepG2 Attagene ARE/NRF2 reporter, transcription factor activity; actives raise or lower the signal;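 on AC50: reporter mRNA level measured by RT-PCR and capillary electrophoresis fluorescence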
How it was run: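 Endogenous transcription factor activity in human liver HepG2 cells is tracked via a cis-element-driven reporter within a multiplexed set. mRNA induction is read by RT-PCR and capillary electrophoresis after 24 h, with DMSO as baseline.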

[8] = ATG_Oct_MLP_CIS: Attagene CIS-FACTORIAL HepG2 Assay for human Octamer-Binding Transcription Factor (Oct) (AID 2282993); details: HepG2 Attagene cis-factorial Oct reporter, mRNA; actives raise or lower the signal
How it was run: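 HepG2, transient MRTU transfection, cis promoter elements; 24 h dosing; RT-PCR/CE fluorescence read-out of reporter mRNA; fit both directions vs DMSO.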

[9] = molecular target: Cellular tumor antigen p53 (Homo sapiens) (UniProt P04637); experiment: ATG_p53_CIS: Attagene CIS-FACTORIAL HepG2 Assay for human p53 Transcription Factor (AID 2282994); details: HepG2 p53 cis-element reporter, Attagene mRNA; actives raise or lower the signal
Cellular tumor antigen p53 (Homo sapiens), sequence (P04637 whole entry, looked up, the tested form may be a part): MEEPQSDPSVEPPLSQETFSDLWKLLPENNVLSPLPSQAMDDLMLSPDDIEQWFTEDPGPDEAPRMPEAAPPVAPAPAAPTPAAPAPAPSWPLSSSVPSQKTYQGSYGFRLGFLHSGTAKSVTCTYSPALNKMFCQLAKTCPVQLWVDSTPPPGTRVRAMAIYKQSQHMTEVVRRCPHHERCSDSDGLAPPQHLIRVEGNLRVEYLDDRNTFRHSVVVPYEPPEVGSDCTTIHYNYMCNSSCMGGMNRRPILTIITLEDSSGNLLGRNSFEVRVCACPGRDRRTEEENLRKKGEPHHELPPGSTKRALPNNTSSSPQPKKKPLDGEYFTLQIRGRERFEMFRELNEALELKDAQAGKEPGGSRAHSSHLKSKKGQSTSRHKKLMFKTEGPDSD
How it was run: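 Steps: transfect HepG2 with multiplexed cis reporter constructs; dose chemicals 24 h; extract RNA, reverse-transcribe, PCR-amplify reporter sequences; FAM-label, HpaI-digest, resolve fragments by CE. Activity fitted both directions relative to DMSO.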

[10] = molecular target: human Peroxisome Proliferator-activated Receptor alpha (PPARa), PPARA (gene 5465) (UniProt Q07869); experiment: ATG_PPARa_TRANS: Attagene TRANS-FACTORIAL HepG2 Assay for human Peroxisome Proliferator-activated Receptor alpha (PPARa) (AID 2283001; active means hit-call score of the fitted dose curve at least 0.9, where 1 is the maximum;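 on AC50: potency for gain of reporter signal over DMSO so agonist or activator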)
human Peroxisome Proliferator-activated Receptor alpha (PPARa), PPARA (gene 5465), sequence (Q07869 whole entry, looked up, the tested form may be a part): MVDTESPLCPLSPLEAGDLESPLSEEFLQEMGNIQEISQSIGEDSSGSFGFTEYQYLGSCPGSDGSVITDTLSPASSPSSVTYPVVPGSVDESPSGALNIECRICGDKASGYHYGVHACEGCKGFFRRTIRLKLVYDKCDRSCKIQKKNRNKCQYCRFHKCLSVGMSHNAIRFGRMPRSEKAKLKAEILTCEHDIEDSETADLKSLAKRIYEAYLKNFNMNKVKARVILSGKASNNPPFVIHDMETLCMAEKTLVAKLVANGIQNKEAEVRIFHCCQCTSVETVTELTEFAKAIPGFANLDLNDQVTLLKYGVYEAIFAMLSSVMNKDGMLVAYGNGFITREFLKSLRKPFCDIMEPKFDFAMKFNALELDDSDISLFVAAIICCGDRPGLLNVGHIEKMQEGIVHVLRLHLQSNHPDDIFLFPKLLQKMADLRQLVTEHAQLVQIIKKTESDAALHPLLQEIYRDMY
How it was run: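 Transfected HepG2 cells treated with test chemical for 24 h. RNA isolated, reverse-transcribed with oligo(dT), PCR-amplified, FAM-labelled and HpaI-digested. Fragments sized by capillary electrophoresis; gain-of-signal fit relative to DMSO.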

[11] = molecular target: Nuclear receptor subfamily 4 group A member 2 (Homo sapiens) (UniProt P43354); experiment: ATG_NURR1_TRANS: Attagene TRANS-FACTORIAL HepG2 Assay for human Nuclear Receptor Related Protein 1 (NURR1) (AID 2282985; active means hit-call score of the fitted dose curve at least 0.9, where 1 is the maximum); details: HepG2 Attagene TRANS reporter, mRNA readout
Nuclear receptor subfamily 4 group A member 2 (Homo sapiens), sequence (P43354 whole entry, looked up, the tested form may be a part): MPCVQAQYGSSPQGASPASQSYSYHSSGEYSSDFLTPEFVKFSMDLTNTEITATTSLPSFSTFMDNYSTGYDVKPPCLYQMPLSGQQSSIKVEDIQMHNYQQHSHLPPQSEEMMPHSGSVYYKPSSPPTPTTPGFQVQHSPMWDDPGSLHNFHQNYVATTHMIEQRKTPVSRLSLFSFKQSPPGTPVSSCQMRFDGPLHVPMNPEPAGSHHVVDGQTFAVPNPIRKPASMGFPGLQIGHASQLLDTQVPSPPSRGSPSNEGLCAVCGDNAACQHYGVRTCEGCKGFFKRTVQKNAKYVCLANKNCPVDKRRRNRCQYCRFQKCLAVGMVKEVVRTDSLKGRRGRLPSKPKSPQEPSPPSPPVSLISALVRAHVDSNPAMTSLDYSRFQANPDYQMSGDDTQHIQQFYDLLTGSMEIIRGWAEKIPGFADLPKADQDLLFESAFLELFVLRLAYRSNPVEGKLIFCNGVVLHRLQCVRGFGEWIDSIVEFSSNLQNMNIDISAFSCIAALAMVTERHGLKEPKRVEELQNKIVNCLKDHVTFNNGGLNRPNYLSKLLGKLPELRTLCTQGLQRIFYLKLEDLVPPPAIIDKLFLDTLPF
How it was run: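 Measures transcriptional activation by an exogenous NR-Gal4 chimera in transfected HepG2 liver cells. After 24 h, reporter RNA is reverse-transcribed, amplified and resolved by capillary electrophoresis; DMSO defines baseline.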

[12] = molecular target: Myc proto-oncogene protein (Homo sapiens) (UniProt P01106); experiment: ATG_Myc_CIS: Attagene CIS-FACTORIAL HepG2 Assay for human Myelocytomatosis (Myc) Proto-Oncogene Transcription Factor (AID 2282990); details: HepG2, Attagene cis-reporter transcription factor activity; actives raise or lower the signal
Myc proto-oncogene protein (Homo sapiens), sequence (P01106 whole entry, looked up): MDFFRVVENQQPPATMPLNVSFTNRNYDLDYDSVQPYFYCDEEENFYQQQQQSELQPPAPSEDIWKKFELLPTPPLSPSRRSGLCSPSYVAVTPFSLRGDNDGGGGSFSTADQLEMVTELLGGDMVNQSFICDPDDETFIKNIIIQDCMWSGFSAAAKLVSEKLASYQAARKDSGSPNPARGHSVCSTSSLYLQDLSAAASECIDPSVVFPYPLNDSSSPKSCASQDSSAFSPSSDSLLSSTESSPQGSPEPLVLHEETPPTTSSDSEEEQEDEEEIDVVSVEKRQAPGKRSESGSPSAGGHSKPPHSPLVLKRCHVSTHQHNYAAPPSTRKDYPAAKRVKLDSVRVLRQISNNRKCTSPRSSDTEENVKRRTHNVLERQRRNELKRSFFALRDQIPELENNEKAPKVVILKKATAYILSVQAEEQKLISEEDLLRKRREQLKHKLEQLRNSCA
How it was run: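 HepG2, transient MRTU transfection (cis promoters, endogenous TFs); 24 h dosing; TriZol RNA → oligo(dT) RT → PCR → 6-FAM primer extension → HpaI cut → CE. Bidirectional fit vs DMSO.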

[13] = BSK_3C_TissueFactor: BioMAP Diversity Plus: 3C Assay for Tissue Factor Biomarker Activity (AID 2282997); details: BioMAP 3C HUVEC, tissue factor biomarker readout; actives raise or lower the signal
How it was run: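 HUVEC, 3C system, 24 h post-dose; Tissue Factor by ELISA; bidirectional fit vs DMSO baseline.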

[14] = BSK_3C_uPAR: BioMAP Diversity Plus: 3C Assay for Urokinase-type plasminogen activator receptor (uPAR) Biomarker Activity (AID 2282998); details: BioMAP 3C HUVEC, uPAR biomarker ELISA; actives raise or lower the signal
How it was run: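 A multiplexed primary-cell system built on human umbilical vein endothelium was used, with chemical present for 24 h before reading. Cell-surface uPAR was detected by ELISA; signal change in either direction counted against DMSO.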

[15] = read-out: Intercellular Adhesion Molecule 1 (ICAM1), ICAM1 (gene 3383); experiment: BSK_3C_ICAM1: BioMAP Diversity Plus: 3C Assay for Intercellular Adhesion Molecule 1 (ICAM1) Biomarker Activity (AID 2283003); details: primary human endothelial cells (HUVEC); actives raise or lower the signal
How it was run: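 ELISA read-out of ICAM-1; HUVEC (primary human), 3C system, 24 h post-dosing; bidirectional fit vs DMSO baseline.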

[16] = molecular target: human Peroxisome Proliferator-activated Receptor delta (PPARd), PPARD (gene 5467) (UniProt Q03181); experiment: ATG_PPARd_TRANS: Attagene TRANS-FACTORIAL HepG2 Assay for human Peroxisome Proliferator-activated Receptor delta (PPARd) (AID 2283002; active means hit-call score of the fitted dose curve at least 0.9, where 1 is the maximum)
human Peroxisome Proliferator-activated Receptor delta (PPARd), PPARD (gene 5467), sequence (Q03181 whole entry, looked up, the tested form may be a part): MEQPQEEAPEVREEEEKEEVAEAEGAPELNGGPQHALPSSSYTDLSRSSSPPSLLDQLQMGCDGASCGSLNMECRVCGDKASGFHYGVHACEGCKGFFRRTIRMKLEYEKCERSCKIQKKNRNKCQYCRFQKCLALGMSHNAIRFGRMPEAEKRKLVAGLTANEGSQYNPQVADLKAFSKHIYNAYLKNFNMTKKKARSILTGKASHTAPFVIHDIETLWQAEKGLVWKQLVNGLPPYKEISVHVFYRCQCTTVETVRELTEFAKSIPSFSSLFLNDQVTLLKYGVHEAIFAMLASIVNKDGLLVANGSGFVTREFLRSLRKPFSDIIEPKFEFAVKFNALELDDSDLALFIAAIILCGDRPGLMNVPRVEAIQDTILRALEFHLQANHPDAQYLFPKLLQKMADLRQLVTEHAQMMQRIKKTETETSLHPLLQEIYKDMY
How it was run: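 Transient HepG2 transfection (multiple GAL4-UAS RTUs, chimeric receptor-Gal4); 24 h dosing; total RNA → oligo(dT) RT → PCR → 6-FAM primer extension → HpaI cut → CE. Positive direction vs DMSO.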

[17] = molecular target: human Retinoic Acid Receptor beta (RARb), RARB (gene 5915) (UniProt P10826); experiment: ATG_RARb_TRANS: Attagene TRANS-FACTORIAL HepG2 Assay for human Retinoic Acid Receptor beta (AID 2283004; active means hit-call score of the fitted dose curve at least 0.9, where 1 is the maximum)
human Retinoic Acid Receptor beta (RARb), RARB (gene 5915), sequence (P10826 whole entry, looked up, the tested form may be a part): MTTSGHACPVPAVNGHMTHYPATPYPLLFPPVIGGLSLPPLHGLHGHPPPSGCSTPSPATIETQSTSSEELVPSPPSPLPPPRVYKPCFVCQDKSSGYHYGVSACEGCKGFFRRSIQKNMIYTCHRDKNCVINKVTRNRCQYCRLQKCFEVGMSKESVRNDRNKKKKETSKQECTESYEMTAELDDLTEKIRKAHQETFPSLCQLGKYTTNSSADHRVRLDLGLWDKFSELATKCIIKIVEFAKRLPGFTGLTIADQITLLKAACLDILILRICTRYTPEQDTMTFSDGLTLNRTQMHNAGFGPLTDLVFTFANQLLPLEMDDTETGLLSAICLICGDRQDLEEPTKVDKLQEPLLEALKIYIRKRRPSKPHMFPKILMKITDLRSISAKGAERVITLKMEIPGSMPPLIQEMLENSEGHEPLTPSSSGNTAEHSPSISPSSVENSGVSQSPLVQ
How it was run: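 Readout is reporter mRNA induction: RNA reverse-transcribed, PCR-amplified, FAM-labelled, HpaI-cut and resolved by capillary electrophoresis. Transiently transfected HepG2 cells carrying exogenous NR–Gal4 chimeras were dosed for 24 h; activity fitted upward relative to DMSO.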

[18] = BSK_3C_VCAM1: BioMAP Diversity Plus: 3C Assay for Vascular cell adhesion molecule 1 (VCAM1) Biomarker Activity (AID 2282999); details: BioMAP 3C HUVEC, VCAM1 ELISA, cytokine-stimulated; actives raise or lower the signal
How it was run: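 Activity fitted in both directions relative to DMSO, with ELISA measurement of the surface marker on primary HUVEC (3C) at 24 h post-treatment; parallel SRB staining (0.1% SRB, TCA-fixed, 560 nm) flagged overt cytotoxicity.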

[19] = BSK_4H_Eotaxin3: BioMAP Diversity Plus: 4H Assay for Eotaxin 3 Biomarker Activity (AID 2283000); details: primary human endothelial cells (HUVEC); actives raise or lower the signal;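 further: CCL26 protein level quantified by ELISA in parallel with SRB cytotoxicity check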
How it was run: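 Readout is Eotaxin-3 (CCL26) level by ELISA in primary human umbilical vein endothelial cells harvested 24 h after chemical exposure; activity fitted in both directions against DMSO control.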

Measured: AC50

O=C(Cl)c1ccc(Cl)cc1
inactive: [1] | [2] | [3] | [4] | [5] | [6] | [7] | [8] | [9] | [10]

CCSC(C)CC1CC(=O)C(C(CC)=NOC/C=C/Cl)=C(O)C1 (configuration not stated)
inactive: [1] | [2] | [11] | [4] | [5] | [12] | [6] | [7] | [8] | [9] | [13] | [14] | [15]

CCC(=O)c1ccccc1
inactive: [1] | [2] | [3] | [4] | [5] | [6] | [7] | [8] | [9] | [10] | [16]

CC(C)c1cccc(C(C)C)c1O
inactive: [1] | [2] | [11] | [3] | [5] | [12] | [6] | [7] | [8] | [9] | [16] | [17]

Clc1ccc(COC(Cn2ccnc2)c2ccc(Cl)cc2Cl)cc1 (configuration not stated)
active: [7] 6.8 µM | [10] 0.0853 µM
inactive: [1] | [2] | [11] | [3] | [4] | [5] | [12] | [6] | [8] | [9] | [16]

NC(=S)Nc1ccccc1
inactive: [1] | [2] | [3] | [4] | [5] | [12] | [6] | [7] | [8] | [13] | [14] | [18] | [19] | [10] | [16] | [15] | [17]

CC12CC1(C)C(=O)N(c1cc(Cl)cc(Cl)c1)C2=O (configuration not stated)
inactive: [1] | [2] | [11] | [3] | [4] | [5] | [12] | [6] | [7] | [8] | [9] | [13] | [14] | [19] | [10] | [15]

Oc1ccc(-c2ccccc2)cc1
active: [12] 176 µM | [7] 100 µM | [8] 73.8 µM | [9] 27.9 µM | [13] 20 µM
inactive: [1] | [2] | [3] | [4] | [5] | [6] | [14] | [18] | [10] | [16] | [15]

COC[C@H](C)N(C(=O)CCl)c1c(C)csc1C
inactive: [1] | [2] | [11] | [3] | [5] | [12] | [6] | [7] | [8] | [9] | [13] | [14] | [19] | [15]
